# Test results from article PMC7826789 (International Journal of Molecular Sciences, 2021).
# Tested on: TYK2(JH1domain-catalytic)
# Settings: Compound Concentration (nM):1000
# 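Also: KINOMEscan scanMAX binding as percent activity remaining versus control; lower means stronger binding.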
row,SMILES,Percent Control
1,COc1cc2ncnc(Nc3ccc4c(cnn4Cc4ccccc4)c3)c2cc1OC.Cl [GW282449A],100%
2,Cl.c1ccc(Cc2nc3ccc(Nc4ncnc5ccccc45)cc3[nH]2)cc1 [GR269666A],100%
3,NS(=O)(=O)c1ccc(N/N=C2\C(=O)Nc3ccc(-c4cnco4)cc32)cc1 [GW276655],24%
4,COc1ccc2[nH]c3c4[nH]c5ccc(OC)cc5c4c4c(c3c2c1)C(=O)NC4=O [GW296115X],87%
5,CCc1ccc(Oc2nccc(-c3c(-c4ccc(F)cc4)ncn3C3CCNCC3)n2)cc1 [SB-242719],100%
6,CC1=C(C(=O)Nc2ccc3[nH]ncc3c2)C(c2ccc3ccccc3c2)CC(=O)N1 (stereo not drawn) [GSK270822A],10%
7,NS(=O)(=O)c1ccc(Nc2ncc(-c3ccccc3)o2)cc1 [GW572399X],100%
8,C/C(Nc1ccc(S(N)(=O)=O)cc1)=C1/C(=O)Nc2ccccc21 [GW335962X],77%

# Tested on: TYK2(JH2domain-pseudokinase)
# Settings: Compound Concentration (nM):1000
row,SMILES,Percent Control
1,COc1cc(N2CCN(C(C)C)CC2)ccc1Nc1nc(Nc2ccc(F)cc2C(=O)NC[C@@H](O)CO)c2cc[nH]c2n1 [GSK1392956A],100%
2,Nc1ncnc2occ(-c3ccc(NC(=O)Nc4cc(C(F)(F)F)ccc4F)cc3)c12 [GW770249X],100%
3,NS(=O)(=O)c1ccc(N/N=C2\C(=O)Nc3ccc(C(=O)NCc4ccncc4)cc32)cc1 [GW300657X],31%
4,COc1cccc(-c2c[nH]c3c(N/N=C/c4ccncc4)ncnc23)c1 [GW814408X],0.1%
5,COc1ccc2c(-c3ccnc(Nc4cccc(OC(F)(F)F)c4)n3)cnn2n1 [GW810372X],75%
6,CCS(=O)(=O)c1ccc(OC)c(Nc2ncc(-c3cccc(OC)c3)o2)c1 [GW580509X],100%
7,Cl.O=C(Nc1ccc(Oc2ccc3[nH]c(NC(=O)c4ccco4)nc3c2)cc1)Nc1cc(C(F)(F)F)ccc1F [GW683134A],100%
8,CCn1c(-c2nonc2N)nc2c(C#CC(C)(C)O)nc(OCCNC)cc21.Cl [GSK949675],95%
9,COc1cccc(-n2ncc3c(N/N=C/c4ccncc4)ncnc32)c1 [GW784752X],11%
10,COc1ccccc1-c1cc(/C=C2\C(=O)Nc3ncc(Br)cc32)cc(Br)c1O [GW442130X],100%
11,Cl.O=C(O[C@H]1CN[C@H](C#Cc2cc3ncnc(Nc4ccc5c(cnn5Cc5ccccc5)c4)c3s2)C1)N1CCOCC1 [GSK200398A],97%
12,COc1cc2ncn(-c3cc(O[C@H](C)c4ccccc4Cl)c(C(N)=O)s3)c2cc1OC [GSK237701A],97%
13,Cl.O=C(Nc1ccc(Oc2ccc3[nH]c(NC(=O)c4ccccc4)nc3c2)cc1)Nc1cc(C(F)(F)F)ccc1F [GW709042A],100%
14,NS(=O)(=O)c1ccc(N/N=C2\C(=O)Nc3ccc(C(=O)NCCc4c[nH]cn4)cc32)cc1 [GW300660X],84%
15,CN1CCN(C(=O)c2ccc(NC(=O)Nc3ccc(N(C)c4ccnc(Nc5ccc(CS(C)(=O)=O)cc5)n4)cc3)cc2)CC1.Cl [GW830263A],6.5%
16,CN(C)CCNC(=O)Nc1ccc(N(C)c2ccnc(Nc3ccc(CS(C)(=O)=O)cc3)n2)cc1.Cl [GW830900A],49%
17,COc1cc(C)c(N(C)C(=O)CN(C)C)cc1Nc1nc(Nc2cccc(F)c2C(N)=O)c2cc[nH]c2n1 [GSK2219385],100%
18,CCS(=O)(=O)c1ccc(OC)c(Nc2ncc(-c3cccc(F)c3)o2)c1 [GW621970X],100%
19,Cc1cc(O)cc(C)c1/C=C/c1cncc(C(N)=O)c1 [GW435821X],90%
20,COc1ccc(COc2ccc(Cc3cnc(N)nc3N)cc2OC)cc1 [GW632580X],100%

row,SMILES,Percent Control
1,COc1cc(/C=N/Nc2ncnc3[nH]ncc23)ccc1O [GW578748X],0.2%
2,NS(=O)(=O)c1ccc(N/N=C2\C(=O)Nc3ccc(Cl)cc32)cc1 [GW280670X],100%
3,CN(C)c1cc2c(Nc3ccc4c(cnn4Cc4ccccc4)c3)ncnc2cn1 [GW282974X],100%
4,COc1cc(C=NNc2ncnc3c2cnn3-c2ccccc2)ccc1O [GW513184X],8%
5,CC(C)COC(=O)c1ccc2c(c1)/C(=C/Nc1ccc(S(N)(=O)=O)cc1)C(=O)N2 [GW416981X],100%
6,C[C@@H](Oc1cc(-n2cnc3ccc(OC4CCN(C)CC4)cc32)sc1C(N)=O)c1ccccc1Cl [GSK579289A],93%
7,COC(=O)Nc1nc2ccc(Oc3ccc(NC(=O)Nc4cc(C(F)(F)F)ccc4F)cc3)cc2s1.Cl [GW693917A],100%
8,O=C1Nc2ccc(C(=O)c3ccco3)cc2C1=Cc1cc(Cl)c(O)c(Cl)c1 [GW406108X],41%
9,Cl.O=S1CCN(Cc2ccc(-c3ccc4ncnc(Nc5ccc(OCc6ccccc6)c(F)c5)c4c3)o2)CC1 [GW576924A],100%
10,CC1=C(C(=O)Nc2ccc3[nH]ncc3c2)C(c2ccc(Cl)c(Cl)c2)CC(=O)N1 (stereo not drawn) [GSK299115A],100%
11,O=C(Nc1n[nH]c2nc(-c3ccc(O)cc3)c(Br)cc12)C1CC1 [SB-725317],100%
12,COc1ccc2cc(-c3c(-c4ccncc4)nc(-c4ccc(S(C)(=O)=O)cc4C)n3C)ccc2c1 [SB-633825],100%
13,COc1cc2ncnc(Nc3ccc4c(cnn4Cc4ccccc4)c3)c2cc1OC.Cl [GW282449A],100%
14,Cl.c1ccc(Cc2nc3ccc(Nc4ncnc5ccccc45)cc3[nH]2)cc1 [GR269666A],100%
15,NS(=O)(=O)c1ccc(N/N=C2\C(=O)Nc3ccc(-c4cnco4)cc32)cc1 [GW276655],37%
16,COc1ccc2[nH]c3c4[nH]c5ccc(OC)cc5c4c4c(c3c2c1)C(=O)NC4=O [GW296115X],84%
17,CCc1ccc(Oc2nccc(-c3c(-c4ccc(F)cc4)ncn3C3CCNCC3)n2)cc1 [SB-242719],100%
18,CC1=C(C(=O)Nc2ccc3[nH]ncc3c2)C(c2ccc3ccccc3c2)CC(=O)N1 (stereo not drawn) [GSK270822A],58%
19,NS(=O)(=O)c1ccc(Nc2ncc(-c3ccccc3)o2)cc1 [GW572399X],100%
20,C/C(Nc1ccc(S(N)(=O)=O)cc1)=C1/C(=O)Nc2ccccc21 [GW335962X],100%
